Compound activity deposited in PubChem by several laboratories.
An excerpt weighted towards active compounds, which were near 0.51% of everything screened.
E coli growth-1: E. coli growth inhibition, primary screen, OD600 | Escherichia coli growth, 23 h; stronger effect = lower value | AID 1053175, 2014 | OD600 absorbance (concentration not given with the values) | 0.21% of 330,000 active;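 active means OD600 absorbance below the run mean of sample wells minus 3.6 SD, in any replicate, cut at about 0.56 in these data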
Tat export inh: E. coli Tat export inhibitors, primary screen, MC4100, TorA-mCherry reporter, fluorescence, single point; 0.036% of 340,000 active; inhibition, % at 10 µM;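 active means mean replicate inhibition at least 50% and at least half of replicates individually reaching 50%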;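 further: exported cargo escapes ClpAP degradation while cytoplasmic cargo is degraded and loses fluorescence; 0% = median of neutral control wells and 100% = median of NaSCN control wells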
phage Ecoli inh: growth loss of phage-infected E. coli, primary screen, RecBCD inhibitor project, absorbance, with phage, HTS; AID 651602, 2012; inhibition, % at 11.9 µM; 0.26% of 360,000 active; in the data active means inhibition above about 11%
AddAB inh: growth inhibition of E. coli expressing H. pylori AddAB, primary screen, AddAB inhibitor project, absorbance; inhibition, % at 11.9 µM; 0.29% of 330,000 active; AID 435030, 2010; in the data active means inhibition above about 12%;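 further: 0% = vehicle wells of infected cells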
E coli growth-2: E. coli V3065 growth inhibition, primary screen, counter-screen for AddAB inhibitor project, absorbance, OD600; 18 h; inhibition, % at 11.9 µM; 0.27% of 330,000 active; AID 449728, 2010;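 active means inhibition above the campaign's mean inhibition across all tested compounds plus 3 SD, cut at about 9.9% in these data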;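 further: uninfected addAB+ strain grown without phage in ampicillin broth; 0% = DMSO wells and 100% = ciprofloxacin 0.95 µg/ml wells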
AddAB confirm: growth loss of phage-infected E. coli expressing H. pylori AddAB, confirmation, AddAB inhibitor project, absorbance, E. coli V3065, T4 phage, triplicate. inhibition, % at 11.9 µM. shares compounds with AddAB inh. 64% of 880 active. OD; T4 phage with gene 2 nonsense mutations;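 active means mean inhibition above a set limit taken from the earlier primary screen, cut at about 13% in these data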;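 further: higher means less bacterial growth since AddAB block lets phage replicate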
RecBCD counter: growth loss of RecBCD+ E. coli with mutant T4 phage, counter-screen for AddAB inhibitor project, absorbance, V66 E. coli | shares compounds with AddAB inh | OD growth | inhibition, % at 11.9 µM | 73% of 880 active | AID 488955, 2010;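 active means mean inhibition above the mean of solvent-only control wells plus 3 SD, cut at about 4% in these data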;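 further: optical density read after an 18 h incubation at 37 °C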
Bact viability: bacterial viability inhibition counter-screen, confirmation, counter-screen for AddAB inhibitor project, absorbance | absorbance (AddAB counterscreen) | AID 488956, 2010 | 35% of 880 active | inhibition, % at 11.9 µM | shares compounds with AddAB inh; in the data active means inhibition above about 25%
RecBCD conf: growth loss of phage-infected RecBCD+ E. coli, confirmation, RecBCD inhibitor project, absorbance, E. coli V66, T4 gene 2 phage; shares compounds with phage Ecoli inh; E. coli V66 + T4 2- phage, growth OD; inhibition, % at 11.9 µM; 45% of 890 active; AID 651982, 2013;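 active means mean inhibition over triplicates exceeding the hit threshold derived in the original primary screen, cut at about 11% in these data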
Ecoli viability: E. coli viability inhibition, counter-screen for RecBCD inhibitor project, absorbance, high throughput; shares compounds with phage Ecoli inh; absorbance (OD) growth; inhibition, % at 11.9 µM; 29% of 890 active; in the data active means inhibition above about 20%;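 further: E. coli strain V66 grown with compound alone and no phage infection; 0% = bacteria with DMSO vehicle only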
AddAB phage OD: growth loss of phage-infected AddAB-carrying E. coli, confirmation, counter-screen for RecBCD inhibitor project, absorbance, E. coli V3065, T4 phage; 45% of 890 active; inhibition, % at 11.9 µM; shares compounds with phage Ecoli inh; AID 651984, 2013; E. coli expressing H. pylori AddAB + T4 phage, OD growth; gene 2 mutant T4, recBCD-deleted host;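 active means mean inhibition above the solvent-only control wells' mean plus 3 SD, cut at about 22% in these data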;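 further: higher means less bacterial growth from phage killing when AddAB is blocked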
An asterisk follows results filed as active.

Screening COc1ccc(-c2nnc(NC(=O)c3ccc4c(c3)OCCO4)o2)cc1 returned E coli growth-1 0.7, Tat export inh -8, phage Ecoli inh -1, AddAB inh 1 and E coli growth-2 -4.
`CC(=O)NC(c1ccc2ccccc2c1)c1ccc2cccnc2c1O` (configuration not stated) gave Tat export inh -7, phage Ecoli inh 24*, AddAB inh 30*, E coli growth-2 27*, AddAB confirm 28*, RecBCD counter 22*, Bact viability 20, RecBCD conf 16*, Ecoli viability 20* and AddAB phage OD 32*.
CCn1cc(C(=O)O)c(=O)c2cc(F)c(N3CCN(C(=S)NC(=O)c4ccccc4F)CC3)cc21 was read as E coli growth-1 0.073*, Tat export inh 1, phage Ecoli inh 16*, AddAB inh 98*, E coli growth-2 99*, AddAB confirm 101*, RecBCD counter 99*, Bact viability 103*, RecBCD conf 101*, Ecoli viability 101* and AddAB phage OD 101*.
CC(C)CC(CO)N1CCN(CCCc2ccccc2)CCC1=O (configuration not stated) was read as E coli growth-1 0.7.
CN(C)C(=O)c1cc(C(=O)c2ccc(Cl)cc2Cl)c[nH]1 was read as E coli growth-1 0.68, Tat export inh 0, phage Ecoli inh 2, AddAB inh 4 and E coli growth-2 2.
NC(=S)N/N=C/c1ccccc1O was read as Tat export inh 3, phage Ecoli inh 2, AddAB inh 3 and E coli growth-2 2.
Screening CC[C@@H](C)[C@@H]1CN([C@@H](C)CN2CCC[C@H]2CN2C(N)=NC[C@H]2CC(C)C)C(=N)N1CCc1ccc(Cl)c(Cl)c1 returned Tat export inh 11, phage Ecoli inh 5, AddAB inh 2 and E coli growth-2 1.
`Cc1cccc(NC(=O)NNC(=O)c2cc3ccccc3cc2O)c1C` gave Tat export inh -4, phage Ecoli inh 12*, AddAB inh 13*, E coli growth-2 12*, AddAB confirm 11, RecBCD counter 12*, Bact viability 13, RecBCD conf 5, Ecoli viability 6 and AddAB phage OD 5.
CC(=O)c1ccc(NC(=S)NC(NC(=O)c2ccco2)C(Cl)(Cl)Cl)cc1 (configuration not stated) was read as E coli growth-1 0.64, Tat export inh -12, phage Ecoli inh 17*, AddAB inh 21*, E coli growth-2 19*, AddAB confirm 16*, RecBCD counter 15*, Bact viability 14, RecBCD conf 8, Ecoli viability 13 and AddAB phage OD 11.
O=C(Nc1nnc(-c2ccccc2)o1)c1ccc(Cl)cc1 was read as E coli growth-1 0.33*, Tat export inh -13, phage Ecoli inh 24*, AddAB inh 13*, E coli growth-2 7, AddAB confirm 33*, RecBCD counter 27*, Bact viability 21, RecBCD conf 18*, Ecoli viability 20* and AddAB phage OD 20.
